From PubChem BioAssay (NCATS) come the findings set out here.

Test [1] can be described thus: qHTS of pediatric cancer cell lines to identify multiple opportunities for drug repurposing: Primary screen for A673 cells (AID 1347092). Note: nearly all actives have a fitted effect of over 45% in size. The method, boiled down: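 A673 cells (500-1,000 cells/well) were treated 48 hours at 37 degrees C with compounds at 11-point (0.78 nM to 46 µM) or 8-point (0.59 nM to 46 µM) dilutions. Viability read by CellTiter-Glo luminescence; concentration-response curves fitted.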

Test [2] in a line: qHTS of pediatric cancer cell lines to identify multiple opportunities for drug repurposing: Primary screen for SK-N-MC cells (AID 1347093). In short, it runs like this:
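Metabolically active cells were quantified by ATP-dependent luminescence (CellTiter-Glo, 15 min at room temperature) following 48 h treatment. Cells had been plated at 500-1,000 per well and settled for 5 h beforehand.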
In general terms: qHTS replaces the single test concentration by a dilution series.

A short description of test [3]: qHTS of pediatric cancer cell lines to identify multiple opportunities for drug repurposing: Primary screen for BT-37 cells (AID 1347094). The method, boiled down: (§1)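 Luminescence from CellTiter-Glo served as readout of metabolically active cells after 48 h compound exposure. Titrations: MIPE 11-point, from 0.78 nM; NPC 8-point, from 0.59 nM (final). Concentration-response curves came straight from the primary screen.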

The nature of test [4]: qHTS of pediatric cancer cell lines to identify multiple opportunities for drug repurposing: Primary screen for NB-EBc1 cells (AID 1347095). In short, it runs like this:
as §1

Test [5] is described as follows: qHTS of pediatric cancer cell lines to identify multiple opportunities for drug repurposing: Primary screen for U-2 OS cells (AID 1347096). Note: nearly all actives have a fitted effect of over 50% in size. The method, boiled down:
(§2)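 Cells (500-1,000/well) in growth media were settled 5 h at 37 degrees C, then given compounds for 48 h. Viability was read as CellTiter-Glo luminescence. Primary runs used MIPE at 11 points (0.78 nM-46 µM) and NPC at 8 points (0.59 nM-46 µM); follow-ups used 11 points.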

Test [6] can be described thus: qHTS of pediatric cancer cell lines to identify multiple opportunities for drug repurposing: Primary screen for Saos-2 cells (AID 1347097). Note: nearly all actives have a fitted effect of over 40% in size. In short, it runs like this: as §1
Test [7] is described as follows: qHTS of pediatric cancer cell lines to identify multiple opportunities for drug repurposing: Primary screen for SK-N-SH cells (AID 1347098). Note: nearly all actives have a fitted effect of over 65% in size. The method, boiled down:
(§3)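 Cells (500-1,000/well) rested 5 h, then received compounds for 48 h; metabolically active cells were measured by CellTiter-Glo luminescence. Final concentrations spanned up to 46 µM (MIPE, 11-point) or 0.59 nM-46 µM (NPC, 8-point) in primary screens, 11-point in follow-ups.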

Test [8] in a line: qHTS of pediatric cancer cell lines to identify multiple opportunities for drug repurposing: Primary screen for NB1643 cells (AID 1347099). Note: nearly all actives have a fitted effect of over 50% in size. The method, boiled down:
as §1

Test [9] is described as follows: qHTS of pediatric cancer cell lines to identify multiple opportunities for drug repurposing: Primary screen for LAN-5 cells (AID 1347100). The method, boiled down: as §2
Test [10] can be described thus: qHTS of pediatric cancer cell lines to identify multiple opportunities for drug repurposing: Primary screen for BT-12 cells (AID 1347101). Note: nearly all actives have a fitted effect of over 25% in size. The method, boiled down:
as §3

Where “and” joins values, the source holds several entries; their conditions need not be identical. Identical values can stand only once. Inconclusive results are not listed. Calls of active or inactive are those of the source. Calls come from the whole dose curve; as a rule, active = well fitted curve in the direction sought with a large enough effect; inconclusive = small, poorly fitted or top-dose-only effect, or another doubt; inactive = no such curve, though single readings can be large; an effect the other way counts as inactive or inconclusive.
Potency is the fitted concentration of half-maximal effect.

In the case of `O=NN(CCCl)C(=O)NC1CCCCC1`, the Potency entry in [1], in test [2], in test [3], in [4], in test [5] and in [6] was “inactive” throughout. The Potency entry in test [7], in test [8], in [9] and in [10] was “inactive” in each case.

Take `O=C(O)c1cc(=O)[nH]c(=O)[nH]1`: the Potency entry in test [1], in test [2], in test [3], in test [4], in test [5] and in test [6] was “inactive” throughout. For the same molecule, the Potency entry in test [8] is “inactive”.

For the molecule `O=P(O)(O)C(O)(Cc1cccnc1)P(=O)(O)O`, the Potency entry in test [1], in test [2], in test [3], in [4], in test [5] and in test [6] was “inactive” in each case. Also, the Potency entry in test [7], in test [8] and in test [10] was “inactive” each time.

Take `CCOC(=O)c1ccc(C#Cc2ccc3c(c2)C(C)(C)CCS3)nc1`: the Potency was 23.5 µM (active) in [1] and 18.7 µM (active) in test [2]. The Potency entry in test [3], in [4], in test [5], in [7], in [8] and in [10] was “inactive” each time.

Regarding `CC(C)C[C@H](NC(=O)[C@H](CCc1ccccc1)NC(=O)CN1CCOCC1)C(=O)N[C@@H](Cc1ccccc1)C(=O)N[C@@H](CC(C)C)C(=O)[C@@]1(C)CO1`, the Potency in [1] was 10.6 nM (active) and 18.7 nM (active); in test [2] it was 6 nM (active) and 5.9 nM (active); in [3], 174 nM (active) and 306 nM (active); in test [4] it was 53.1 nM (active) and 29.6 nM (active); in [5], 1.06 µM (active) and 1.48 µM (active); in test [6] it was 42.2 nM (active) and 93.5 nM (active). Also, the Potency is 42.2 nM (active) and 52.6 nM (active) in test [8]; 668 nM (active) and 132 nM (active) in test [9]; 87.1 nM (active) and 137 nM (active) in [10].

Turning to `COC(=O)Nc1nc2ccc(S(=O)c3ccccc3)cc2[nH]1` (stereo not drawn), the Potency in test [1] is 841 nM (active) and 9.35 µM (active); in test [2], 376 nM (active) and 8.33 µM (active); in test [3], 1.55 µM (active); in [4] it was 473 nM (active) and 8.33 µM (active); in test [6] it was 8.33 µM (active); in test [7], 1.54 µM (active) and 19.2 µM (active). Besides, the Potency in test [9] was 944 nM (active) and 11.8 µM (active).

For the molecule `CN(C)c1ccc(C(=C2C=CC(=[N+](C)C)C=C2)c2ccc(N(C)C)cc2)cc1`, the Potency is 1.06 µM (active) and 93.5 nM (active) in [1]; 1.06 µM (active) in [2]; 1.23 µM (active) and 685 nM (active) in [3]; 2.99 µM (active) and 935 nM (active) in test [4]; 2.11 µM (active) and 418 nM (active) in test [6]; 1.09 µM (active) and 2.41 µM (active) in test [7]. The Potency in [8] was 3.35 µM (active) and 7.43 µM (active); in test [10] it was 1.38 µM (active) and 611 nM (active).

For `CNCC[C@H](Oc1cccc2ccccc12)c1cccs1`, the Potency was 1.18 µM (active) in test [1]; 1.05 µM (active) in [2]; 19.4 µM (active) and 5.41 µM (active) in test [7]. The Potency result in [4], in [5] and in test [9] was “inactive” each time.

Consider `CCCCc1oc2ccc(NS(C)(=O)=O)cc2c1C(=O)c1ccc(OCCCN(CCCC)CCCC)cc1`, for which the Potency was 1.18 µM (active) in [1]; 21.1 µM (active) in [2]; 17.2 µM (active) and 27.6 µM (active) in test [3]; 18.7 µM (active) and 23.7 µM (active) in test [6]; 27.1 µM (active) and 17.2 µM (active) in [7]; 18.7 µM (active) in test [8]. In addition, the Potency in [9] was 11.8 µM (active) and 18.8 µM (active).

In the case of `NC(N)=NC(N)=NCCc1ccccc1`, the Potency in [1] is 8.41 µM (active) and 5.9 µM (active). In addition, the Potency result in test [2], in [4], in test [5], in [6], in test [7] and in [8] was “inactive” in each case. In test [9], the Potency entry is “inactive”.

As to `O=C(N[C@H](CO)[C@H](O)c1ccc([N+](=O)[O-])cc1)C(Cl)Cl`, the Potency entry in [1], in test [2], in test [3], in test [4], in test [5] and in [6] was “inactive” throughout. Further, the Potency entry in [8] and in [9] was “inactive” in each case.

`Cc1ccc(S(=O)(=O)N[C@@H](Cc2ccccc2)C(=O)CCl)cc1`: the Potency is 14.8 µM (active) in test [1]; 7.43 µM (active) in test [2]; 24.3 µM (active) in [3]; 16.6 µM (active) in test [4]; 9.35 µM (active) in test [6]; 21.5 µM (active) in [7]. The values for the Potency in [8] and in test [9] were 20.9 µM (active) and 16.6 µM (active), respectively.

On to `CC1(C)[C@H](C(=O)O)N2C(=O)C[C@H]2S1(=O)=O`, for which the Potency result in test [1], in [3], in test [4], in test [5], in test [6] and in [7] was “inactive” throughout. Moreover, the Potency entry in test [8] and in [10] was “inactive” in each case.

Take `CC(=O)[C@H]1CC[C@H]2[C@@H]3CC=C4C[C@@H](O)CC[C@]4(C)[C@H]3CC[C@]12C`: the Potency entry in test [1], in [2], in [3], in test [4], in test [5] and in test [6] was “inactive” throughout. Further, the Potency result in test [8] and in [9] was “inactive” in each case.

Take `CC(=O)[C@H]1CC[C@H]2[C@@H]3CCC4=CC(=O)CC[C@]4(C)[C@H]3CC[C@]12C`: the Potency in [1] was 1.18 µM (active); in test [2], 0.526 µM (active); in test [7], 12.1 µM (active); in test [8] it was 2.96 µM (active); in test [10], 24.3 µM (active). For the same molecule, the Potency result in [4] and in test [5] was “inactive” in each case.

As for `Oc1c(Cl)cc(Cl)c2cccnc12`, the Potency in test [1] is 2.66 µM (active) and 9.35 µM (active); in test [2], 4.73 µM (active) and 9.35 µM (active); in test [3], 24.6 µM (active) and 27.3 µM (active); in test [4], 2.99 µM (active) and 7.43 µM (active); in test [6], 16.6 µM (active); in test [7] it was 3.86 µM (active) and 30.4 µM (active). Further, the Potency in test [8] was 2.66 µM (active) and 6.62 µM (active); in [9], 5.96 µM (active) and 18.7 µM (active); in test [10], 27.6 µM (active) and 30.6 µM (active).

Consider `N=C(N)c1ccc(OCCCCCOc2ccc(C(=N)N)cc2)cc1`, for which the Potency in test [1] is 21.1 µM (active) and 14.8 µM (active); in test [2], 33.2 µM (active); in [7], 9.61 µM (active); in test [8] it was 20.9 µM (active); in test [10], 2.46 µM (active) and 4.85 µM (active). In addition, the Potency entry in [4] and in test [5] was “inactive” throughout.

Turning to `CC1=C(C(=O)O)N2C(=O)[C@@H](NC(=O)C(N)c3ccccc3)[C@H]2SC1` (stereo partly drawn), the Potency entry in test [1], in [3], in test [4], in test [5], in test [6] and in test [7] was “inactive” in each case. For the same molecule, the Potency entry in test [8], in test [9] and in [10] was “inactive” throughout.

Turning to `Cc1cc(NS(=O)(=O)c2ccc(N)cc2)no1`, the Potency entry in test [1], in [3], in test [4], in test [5] and in [6] was “inactive” throughout.
